Experimental findings from ChEMBL document CHEMBL3988442, “University of Dundee, Small-Polar-MMV Screening Library” (2021) are described below.

For some of these results: Measured potencies and affinities stand elsewhere.

Holding throughout (set-up): scale not given: direction of the effect not stated beside the values
Assay [1] addresses Protein translocase subunit SecA (Escherichia coli (strain K12)) (UniProt P10408). The experiment in a line: Assay to Identify E. coli SecA ATPase Inhibitors. In kind it is functional. The note with it: 30 µM.
Assay [2] concerns the target T1, Ubiquitin-activating enzyme e1, putative (Leishmania donovani (strain BPK282A1)) (UniProt E9BSI1).
T1 sequence (whole entry): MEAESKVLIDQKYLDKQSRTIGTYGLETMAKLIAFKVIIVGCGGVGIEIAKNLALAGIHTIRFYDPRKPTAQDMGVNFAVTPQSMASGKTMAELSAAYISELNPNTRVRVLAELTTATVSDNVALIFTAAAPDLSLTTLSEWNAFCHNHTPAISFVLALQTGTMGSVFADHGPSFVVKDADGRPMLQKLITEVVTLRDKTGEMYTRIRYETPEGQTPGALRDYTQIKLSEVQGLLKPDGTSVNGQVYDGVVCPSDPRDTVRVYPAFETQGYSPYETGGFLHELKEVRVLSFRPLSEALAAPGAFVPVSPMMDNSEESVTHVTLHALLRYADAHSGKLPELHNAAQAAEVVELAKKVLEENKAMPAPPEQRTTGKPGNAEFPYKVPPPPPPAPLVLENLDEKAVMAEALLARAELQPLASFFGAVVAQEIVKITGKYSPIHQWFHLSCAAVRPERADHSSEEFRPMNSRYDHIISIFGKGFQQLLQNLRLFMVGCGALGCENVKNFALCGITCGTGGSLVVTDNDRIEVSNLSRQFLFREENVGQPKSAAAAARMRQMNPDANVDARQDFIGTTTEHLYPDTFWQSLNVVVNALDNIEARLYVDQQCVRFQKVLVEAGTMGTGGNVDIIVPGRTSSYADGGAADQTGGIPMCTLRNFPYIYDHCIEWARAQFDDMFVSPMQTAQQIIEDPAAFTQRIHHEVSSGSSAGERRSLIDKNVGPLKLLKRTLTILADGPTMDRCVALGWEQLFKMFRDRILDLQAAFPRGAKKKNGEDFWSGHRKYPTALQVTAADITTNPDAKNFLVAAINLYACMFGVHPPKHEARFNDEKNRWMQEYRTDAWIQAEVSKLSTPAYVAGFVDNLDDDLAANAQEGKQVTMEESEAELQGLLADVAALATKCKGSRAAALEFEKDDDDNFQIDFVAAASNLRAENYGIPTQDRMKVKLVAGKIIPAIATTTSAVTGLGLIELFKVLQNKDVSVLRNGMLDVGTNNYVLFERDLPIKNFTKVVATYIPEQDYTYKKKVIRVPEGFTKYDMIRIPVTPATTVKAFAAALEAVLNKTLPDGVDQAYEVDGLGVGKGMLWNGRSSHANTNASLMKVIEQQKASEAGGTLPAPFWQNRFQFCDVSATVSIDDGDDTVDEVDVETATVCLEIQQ
The experiment in a line: Leishmania donovani Ubiquitin Activating Enzyme (LdE1). The note with it: 30 µM. The format is functional.

Assay [3] concerns the target AMP-activated protein kinase, AMPK (Homo sapiens) (UniProt P54646+O43741+P54619+Q9UGJ0+Q9Y478+Q13131+Q9UGI9). The experiment in a line: AMP-dependent Kinase enzyme assay. An in vitro enzyme assay that detects ADP turnover that is directly proportional to AMPK activity. This uses naive AMPK that is activated during the assay with MK-8722. In kind it is functional. The note with it: 30 µM.

Assay [4] concerns the target Sialic acid-binding Ig-like lectin 9 (Homo sapiens) (UniProt Q9Y336). The experiment in a line: Hs-Siglec9 ALPHAscreen SOP 20170721. The note with it: 10 µM.
Assay [5] deals with Trypanosoma cruzi. The experiment in a line: Trypanosoma cruzi phosphomannomutase and mannose-1-phosphate guanylyltransferase assay. The format is functional. The note with it: 10 µM.
The target in assay [6] is T2, Arginase-2, mitochondrial (Homo sapiens) (UniProt P78540).
T2 sequence (whole entry): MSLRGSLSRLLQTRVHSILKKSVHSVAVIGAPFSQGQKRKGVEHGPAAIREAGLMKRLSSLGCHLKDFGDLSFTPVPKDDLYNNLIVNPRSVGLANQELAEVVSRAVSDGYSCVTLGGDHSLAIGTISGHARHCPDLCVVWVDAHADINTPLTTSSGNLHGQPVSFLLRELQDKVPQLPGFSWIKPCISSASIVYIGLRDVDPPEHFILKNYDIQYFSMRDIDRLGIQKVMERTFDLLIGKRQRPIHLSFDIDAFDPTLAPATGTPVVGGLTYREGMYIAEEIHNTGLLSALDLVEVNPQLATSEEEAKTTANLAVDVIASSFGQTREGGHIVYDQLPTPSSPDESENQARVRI
The experiment in a line: in vitro enzyme assay to detect the production of urea directly proportional to the activity of Arginase II. Also: in the data most compounds retested in dose-response had high values. The note with it: 33.3 µM. The format is functional.

For assay [7], the target named is T3, Proteasome subunit beta (Trypanosoma cruzi) (UniProt O96673).
T3 sequence (whole entry): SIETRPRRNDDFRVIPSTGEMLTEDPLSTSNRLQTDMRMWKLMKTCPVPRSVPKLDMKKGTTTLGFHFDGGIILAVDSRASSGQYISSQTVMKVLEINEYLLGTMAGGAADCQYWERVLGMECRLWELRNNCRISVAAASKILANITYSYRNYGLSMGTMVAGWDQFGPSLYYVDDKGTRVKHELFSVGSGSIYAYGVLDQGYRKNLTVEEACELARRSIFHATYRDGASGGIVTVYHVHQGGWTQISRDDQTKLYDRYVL
Briefly: Trypanosoma cruzi proteasome chymotrypsin-like activity (TcProtChymo) assay. Also: in the data most compounds retested in dose-response had high values. The note with it: 9.37 µM. The format is functional.

For assay [8], the species on record is Homo sapiens. The experiment in a line: To identify inhibition of the IFN signalling (Jak-Stat) pathway via expression of an eGFP reporter gene under the control of an IFN-stimulated response element (ISRE) containing MxA promoter. The format is functional. The note with it: 30 µM. A general note: A reporter such as luciferase makes a cellular process visible.

Assay [9] has as its target T4, Tyrosyl-tRNA synthetase, putative (Trypanosoma cruzi (strain CL Brener)) (UniProt Q4DSP6).
T4 sequence (whole entry): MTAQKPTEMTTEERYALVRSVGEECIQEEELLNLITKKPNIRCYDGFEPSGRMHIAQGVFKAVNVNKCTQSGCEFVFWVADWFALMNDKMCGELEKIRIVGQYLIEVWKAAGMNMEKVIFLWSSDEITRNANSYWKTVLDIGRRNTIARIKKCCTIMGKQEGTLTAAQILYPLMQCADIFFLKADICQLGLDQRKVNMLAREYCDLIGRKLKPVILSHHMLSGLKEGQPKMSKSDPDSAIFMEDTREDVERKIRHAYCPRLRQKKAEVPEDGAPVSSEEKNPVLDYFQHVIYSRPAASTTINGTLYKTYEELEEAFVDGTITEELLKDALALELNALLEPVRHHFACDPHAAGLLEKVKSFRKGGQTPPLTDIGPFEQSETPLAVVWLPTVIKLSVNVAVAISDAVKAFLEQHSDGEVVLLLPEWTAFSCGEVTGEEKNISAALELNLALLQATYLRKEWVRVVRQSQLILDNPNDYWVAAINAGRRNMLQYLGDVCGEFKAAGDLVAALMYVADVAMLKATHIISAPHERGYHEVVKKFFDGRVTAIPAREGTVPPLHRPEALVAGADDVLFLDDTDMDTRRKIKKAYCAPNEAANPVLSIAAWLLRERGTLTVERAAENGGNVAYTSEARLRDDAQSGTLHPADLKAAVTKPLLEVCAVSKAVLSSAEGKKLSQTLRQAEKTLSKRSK
Briefly: Trypanosoma cruzi tyrosyl tRNA synthetase (TcYRS) _High Tyrosine SOP. Also: in the data most compounds retested in dose-response had high values. In kind it is functional. The note with it: 30 µM.

Assay [10] addresses T4, Tyrosyl-tRNA synthetase, putative (Trypanosoma cruzi (strain CL Brener)). Briefly: Trypanosoma cruzi tyrosyl tRNA synthetase (TcYRS) SOP. In kind it is functional. The note with it: 30 µM.
For assay [11], the target named is Chromo domain-containing protein 1 (Saccharomyces cerevisiae (strain ATCC 204508 / S288c) (Baker's yeast)) (UniProt P32657). The experiment in a line: ScCHD-1 Enzyme Inhibition Assay. Also: in the data most compounds retested in dose-response had high values. The note with it: 30 µM. The format is functional.
Chain of Chromo domain-containing protein 1 (Saccharomyces cerevisiae (strain ATCC 204508 / S288c) (Baker's yeast)) (P32657 whole entry, the tested form may be a part): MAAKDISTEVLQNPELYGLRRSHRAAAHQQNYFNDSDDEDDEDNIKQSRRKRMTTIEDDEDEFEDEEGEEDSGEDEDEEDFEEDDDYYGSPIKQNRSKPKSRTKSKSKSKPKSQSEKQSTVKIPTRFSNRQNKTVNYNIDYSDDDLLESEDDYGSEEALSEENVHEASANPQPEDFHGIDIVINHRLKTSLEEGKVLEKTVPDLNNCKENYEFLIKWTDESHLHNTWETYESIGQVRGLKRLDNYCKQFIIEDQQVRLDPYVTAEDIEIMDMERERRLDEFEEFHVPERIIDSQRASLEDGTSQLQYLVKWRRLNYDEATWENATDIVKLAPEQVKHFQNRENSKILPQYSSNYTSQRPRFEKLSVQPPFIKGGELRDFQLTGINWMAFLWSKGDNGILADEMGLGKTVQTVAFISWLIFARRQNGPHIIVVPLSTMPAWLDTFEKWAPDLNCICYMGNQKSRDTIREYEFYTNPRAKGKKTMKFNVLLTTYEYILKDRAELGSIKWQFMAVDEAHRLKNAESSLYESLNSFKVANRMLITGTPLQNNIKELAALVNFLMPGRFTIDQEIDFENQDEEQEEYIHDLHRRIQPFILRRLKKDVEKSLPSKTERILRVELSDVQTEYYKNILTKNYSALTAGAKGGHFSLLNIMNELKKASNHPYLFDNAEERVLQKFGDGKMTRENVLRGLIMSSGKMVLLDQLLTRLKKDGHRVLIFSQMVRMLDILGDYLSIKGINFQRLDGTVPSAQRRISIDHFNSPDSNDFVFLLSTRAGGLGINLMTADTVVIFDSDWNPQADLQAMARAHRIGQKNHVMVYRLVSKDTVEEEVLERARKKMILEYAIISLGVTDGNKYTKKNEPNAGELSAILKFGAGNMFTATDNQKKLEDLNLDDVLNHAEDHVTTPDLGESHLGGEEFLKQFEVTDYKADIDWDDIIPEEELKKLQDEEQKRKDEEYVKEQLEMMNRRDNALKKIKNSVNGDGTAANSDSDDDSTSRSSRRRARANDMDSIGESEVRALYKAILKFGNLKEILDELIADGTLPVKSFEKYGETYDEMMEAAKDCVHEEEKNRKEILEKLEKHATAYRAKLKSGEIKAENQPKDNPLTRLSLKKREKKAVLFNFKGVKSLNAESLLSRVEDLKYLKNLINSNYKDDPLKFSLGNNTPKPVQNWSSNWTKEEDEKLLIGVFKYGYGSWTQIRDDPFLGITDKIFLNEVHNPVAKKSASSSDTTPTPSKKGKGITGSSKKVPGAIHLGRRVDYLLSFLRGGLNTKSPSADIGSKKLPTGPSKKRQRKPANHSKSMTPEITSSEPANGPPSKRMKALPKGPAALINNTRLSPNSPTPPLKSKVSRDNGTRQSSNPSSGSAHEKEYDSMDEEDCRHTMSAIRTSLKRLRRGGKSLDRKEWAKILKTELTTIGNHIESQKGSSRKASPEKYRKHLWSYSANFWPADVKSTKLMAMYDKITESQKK

Chain of Sialic acid-binding Ig-like lectin 9 (Homo sapiens) (Q9Y336 whole entry): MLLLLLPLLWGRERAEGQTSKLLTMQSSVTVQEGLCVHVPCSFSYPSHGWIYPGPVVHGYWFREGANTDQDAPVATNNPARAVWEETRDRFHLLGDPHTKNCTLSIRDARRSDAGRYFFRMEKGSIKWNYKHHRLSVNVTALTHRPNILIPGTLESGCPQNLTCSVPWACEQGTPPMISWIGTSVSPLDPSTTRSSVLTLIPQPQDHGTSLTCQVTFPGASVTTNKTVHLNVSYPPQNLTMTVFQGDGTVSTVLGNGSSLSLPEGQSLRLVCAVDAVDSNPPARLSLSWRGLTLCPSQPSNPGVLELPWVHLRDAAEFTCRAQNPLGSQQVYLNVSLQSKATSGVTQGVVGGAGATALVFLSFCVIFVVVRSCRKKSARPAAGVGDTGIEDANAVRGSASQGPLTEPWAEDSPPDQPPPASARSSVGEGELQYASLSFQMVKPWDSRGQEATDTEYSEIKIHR
Chain of Protein translocase subunit SecA (Escherichia coli (strain K12)) (P10408 whole entry): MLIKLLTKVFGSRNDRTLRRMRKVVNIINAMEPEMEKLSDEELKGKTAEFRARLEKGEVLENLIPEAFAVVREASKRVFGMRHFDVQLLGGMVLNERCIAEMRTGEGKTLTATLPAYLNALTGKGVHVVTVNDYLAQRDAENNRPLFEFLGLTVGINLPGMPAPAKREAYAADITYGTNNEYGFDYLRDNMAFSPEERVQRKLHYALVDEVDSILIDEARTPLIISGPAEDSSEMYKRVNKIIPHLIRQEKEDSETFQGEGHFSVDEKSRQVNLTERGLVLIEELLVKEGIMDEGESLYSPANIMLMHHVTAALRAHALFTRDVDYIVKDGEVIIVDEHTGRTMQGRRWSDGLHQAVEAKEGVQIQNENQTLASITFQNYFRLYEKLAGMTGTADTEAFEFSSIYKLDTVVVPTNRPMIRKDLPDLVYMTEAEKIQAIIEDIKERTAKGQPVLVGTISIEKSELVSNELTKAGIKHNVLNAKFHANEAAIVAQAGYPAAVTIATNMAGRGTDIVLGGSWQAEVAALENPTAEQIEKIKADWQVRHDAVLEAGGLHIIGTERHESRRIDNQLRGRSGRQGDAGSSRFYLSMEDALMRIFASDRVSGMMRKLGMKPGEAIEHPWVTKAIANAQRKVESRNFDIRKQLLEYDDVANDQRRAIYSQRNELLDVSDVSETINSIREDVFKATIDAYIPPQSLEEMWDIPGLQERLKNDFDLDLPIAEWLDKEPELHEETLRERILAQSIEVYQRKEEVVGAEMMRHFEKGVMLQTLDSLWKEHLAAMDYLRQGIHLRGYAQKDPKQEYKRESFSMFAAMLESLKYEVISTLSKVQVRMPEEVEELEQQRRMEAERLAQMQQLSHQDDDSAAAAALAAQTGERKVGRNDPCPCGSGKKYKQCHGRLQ

Take `Cc1cc(C)n(-c2cncc(NCCNC(=O)C(C)C)n2)n1`: the Percent Effect in [1] is -6.42%; in assay [2], 8.11%; in assay [3], -5.29%; in [4], -1.97%; in assay [5], -3.03%; in assay [6] it was 0.248%. Moreover, the Percent Effect in [7] was 10.4%; in assay [8] it was -9.83%; in assay [9] it was 4.3%; in assay [10] it was 6.17%; in assay [11], -5.51%.
As for `Cn1ccnc1CN1CCCN(C(=O)c2ccc(Cl)o2)CC1`, the Percent Effect in assay [1] was -4.86%; in assay [2], 0%; in assay [3], -1.55%; in assay [4], 4.15%; in assay [5] it was 1.4%; in assay [6] it was 1.44%. For the same compound, the Percent Effect in assay [7] is 3.13%; in assay [8], -16.8%; in [9], 2.46%; in [10], 1.24%; in [11], 0.744%.
In the case of `c1ncn(CC2CN(Cc3csc(C4CCCC4)n3)CCO2)n1` (stereo unspecified), the Percent Effect is -7.65% in assay [1]; 15.8% in [2]; -7.05% in assay [3]; 15.7% in assay [4]; 3.46% in assay [5]; -1.44% in assay [6]. The Percent Effect in [7] was -2.79%; in [8], 2.48%; in [9], 4.43%; in assay [10], 23.5%; in [11], -9.07%.
In the case of `CC(Cn1ccnc1)NC(=O)N1CCN(Cc2cccnc2)CC1` (stereo unspecified), the Percent Effect in assay [1] is -5%; in [2] it was 18.4%; in assay [3] it was -6.12%; in [4], 5.79%; in [5], 8.46%; in assay [6], -3.83%. For the same compound, the Percent Effect in assay [7] was 11.5%; in [8] it was 4.46%; in assay [9], 7.35%; in assay [10], 19.5%; in assay [11], -10.3%.
For `COCCCNC(=O)CCn1nc(C)c2ccccc21`, the Percent Effect in assay [1] was -3.61%; in assay [2] it was 6.67%; in assay [3], 0.569%; in assay [4] it was 3.25%; in assay [5], -6.09%; in assay [6] it was -6.16%. For the same compound, the Percent Effect was 15% in assay [7]; 2.4% in assay [8]; 3.17% in assay [9]; 2.56% in assay [10]; -8.28% in assay [11].
Consider `CC(C)(C)C(=O)NCCc1ccn(-c2ccccc2)n1`, for which the Percent Effect is -5.41% in assay [1]; 13.9% in assay [2]; 0.882% in assay [3]; 2.89% in assay [4]; -0.923% in assay [5]; 4.09% in assay [6]. Besides, the Percent Effect in assay [7] was 8.92%; in assay [8], 2.37%; in assay [9], 4.17%; in assay [10], 17.7%; in [11], -30%.
Turning to `O=C(NCCN1CCOCC1)NCC(O)c1cccc(F)c1` (stereo unspecified), the Percent Effect in assay [1] was -4.85%; in assay [2], 16.2%; in assay [3], -10.5%; in [4] it was 13.6%; in [5] it was 5.75%; in assay [6] it was -6.01%. Besides, the Percent Effect is 4.68% in [7]; 10.8% in assay [8]; 5.42% in [9]; 11.1% in assay [10]; -10.8% in assay [11].
Turning to `Cc1cc(NC(=O)NCc2cccnc2OC(C)C)n(C)n1`, the Percent Effect in assay [1] is -2.88%; in assay [2], 8.86%; in [3] it was 1.26%; in assay [4], 3.66%; in [5], 0.103%; in [6] it was -1.07%. In addition, the Percent Effect was 19.4% in [7]; 4.52% in [8]; 3.12% in [9]; 12.7% in [10]; -22.1% in assay [11].
Regarding `CN1CCN(C2CCN(CC(=O)NCC(F)(F)F)CC2)C1=O`, the Percent Effect is -6.45% in assay [1]; 15.2% in assay [2]; -9.09% in assay [3]; 10.9% in assay [4]; 7.46% in assay [5]; -3.8% in [6]. For the same compound, the Percent Effect is 5.32% in [7]; -11.8% in assay [8]; 3.45% in assay [9]; 13.9% in assay [10]; -3.32% in assay [11].
Turning to `Cc1cc(C)n(CC2CCCN2C(=O)c2ccc(C(N)=O)cn2)n1` (stereo unspecified), the Percent Effect in [1] is -6.82%; in [2], 16.5%; in assay [3], 1.06%; in [4], -0.198%; in assay [5], 2.56%; in [6], 1.5%. Further, the Percent Effect is 7.38% in assay [7]; 7.83% in assay [8]; -3.12% in [9]; 17.7% in [10]; -27.9% in [11].
As for `CCn1cc(CN2CCc3nc(N4CCOCC4)nc(O)c3CC2)cn1`, the Percent Effect in assay [1] was -7.19%; in [2] it was 12.2%; in assay [3], -3.19%; in assay [4], 18.1%; in [5] it was 0.988%; in [6], -6.26%. Moreover, the Percent Effect in assay [7] is 7.64%; in assay [8], 4.24%; in assay [9] it was 3.23%; in assay [10], 9.09%; in assay [11], -27.2%.
